Records with an inconclusive call do not appear. The source made the active and inactive calls. Calls follow the shape of the dose curve; as a rule, active = well fitted curve in the direction sought with a large enough effect; inconclusive = small, poorly fitted or top-dose-only effect, or another doubt; inactive = no such curve, though single readings can be large; an effect the other way counts as inactive or inconclusive.

A short description of test [1]: qHTS of pediatric cancer cell lines to identify multiple opportunities for drug repurposing: Confirmatory screen for BT-37 cells (AID 1347117). Also: nearly all actives have a fitted effect of over 55% in size. Also: potency is read from the fitted curve at half-maximal effect. An outline of the steps:
(§1)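 Cells (500-1,000/well) in growth media were settled 5 h at 37 degrees C, then given compounds for 48 h. Viability was read as CellTiter-Glo luminescence. Primary runs used MIPE at 11 points (0.78 nM-46 µM) and NPC at 8 points (0.59 nM-46 µM); follow-ups used 11 points.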

The nature of test [2]: qHTS of pediatric cancer cell lines to identify multiple opportunities for drug repurposing: Confirmatory screen for TC32 cells (AID 1347118).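 Also: cells exposed to compound for 48 h before the read; nearly all actives have a fitted effect of over 65% in size.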 Also: potency is read from the fitted curve at half-maximal effect. An outline of the steps: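 Luminescent ATP read-out (CellTiter-Glo) of metabolically active TC32 cells after 48 h exposure. Concentration-response curves came from 11-point (MIPE, 0.78 nM–46 µM) or 8-point (NPC, 0.59 nM–46 µM) primary titrations; follow-up used 11 points.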

Test [3] can be described thus: qHTS of pediatric cancer cell lines to identify multiple opportunities for drug repurposing: Confirmatory screen for control Hh wild type fibroblast cells (AID 1347121). Also: nearly all actives have a fitted effect of over 70% in size. An outline of the steps:
as §1
A general note: qHTS replaces the single test concentration by a dilution series.

A short description of test [4]: qHTS of pediatric cancer cell lines to identify multiple opportunities for drug repurposing: Confirmatory screen for U-2 OS cells (AID 1347122). Also: nearly all actives have a fitted effect of over 65% in size. The method in brief: as §1
Test [5] can be described thus: qHTS of pediatric cancer cell lines to identify multiple opportunities for drug repurposing: Confirmatory screen for RD cells (AID 1347124).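 Also: cells exposed to compound for 48 h before viability readout; nearly all actives have a fitted effect of over 65% in size.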 Also: potency is read from the fitted curve at half-maximal effect. The method in brief: as §1
Test [6] can be described thus: qHTS of pediatric cancer cell lines to identify multiple opportunities for drug repurposing: Confirmatory screen for Rh18 cells (AID 1347125). Also: nearly all actives have a fitted effect of over 55% in size. An outline of the steps: as §1
Test [7] can be described thus: qHTS of pediatric cancer cell lines to identify multiple opportunities for drug repurposing: Confirmatory screen for Rh30 cells (AID 1347126). Also: nearly all actives have a fitted effect of over 55% in size. Also: potency is read from the fitted curve at half-maximal effect. The method in brief:
as §1

Test [8] in a line: qHTS of pediatric cancer cell lines to identify multiple opportunities for drug repurposing: Confirmatory screen for OHS-50 cells (AID 1347128).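 Also: compound exposure lasted 48 h at 37 degrees C; nearly all actives have a fitted effect of over 55% in size.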 Also: potency is read from the fitted curve at half-maximal effect. The method in brief:
as §1

Test [9] in a line: qHTS of pediatric cancer cell lines to identify multiple opportunities for drug repurposing: Confirmatory screen for SK-N-SH cells (AID 1347129).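 Also: cells exposed to compound for 48 h before viability read; nearly all actives have a fitted effect of over 60% in size.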 Also: potency is read from the fitted curve at half-maximal effect. An outline of the steps: as §1
The subject of test [10] is Zika virus NS2B-NS3 protease. The test is described as follows: Primary screen GU AMC qHTS for Zika virus inhibitors (AID 1347154). Also: nearly all actives have a fitted effect of over 70% in size. Also: potency is read from the fitted curve at half-maximal effect. An outline of the steps: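 Unlinked Zika NS2B hydrophilic domain/NS3 protease domain noncovalent complex (25 nM final) in 10 mM Tris-HCl pH 8.0, 0.01% Tween 20, with AMC peptide substrate. Fluorescence (ex 340, em 450 nm) change over 15 min, room temperature; percent inhibition fitted to 4-parameter Hill equation.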

Test [11] can be described thus: qHTS of pediatric cancer cell lines to identify multiple opportunities for drug repurposing: Confirmatory screen for SJ-GBM2 cells (AID 1347116). Also: nearly all actives have a fitted effect of over 60% in size. Also: potency is read from the fitted curve at half-maximal effect. The method in brief:
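Viability measured as metabolically active cells via CellTiter-Glo luminescence following 48 hours of compound exposure, 11-point dilutions in confirmatory testing. 500-1,000 cells/well plated 5 hours before dosing; controls were DMSO and 2.3 µM bortezomib.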

In test [12] the target is N-terminal Xaa-Pro-Lys N-methyltransferase 1 (Homo sapiens) (UniProt Q9BV86). The test is described as follows: qHTS Assay for Inhibitors of N-terminal methyltransferase 1 (NTMT1): LOPAC validation of the NTMT1 SAHH-coupled ThioGlo3 Assay (AID 1347143). Also: nearly all actives have a fitted effect of over 70% in size. An outline of the steps: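 Fluorescence read-out (excitation 340nm, emission 450nm) of SAH-derived thiol, measured via SAHH coupling and ThioGlo3, taken immediately and after a 30 min room-temperature reaction, then normalized to the background read. Enzyme: NTMT1 at 125nM; cofactor SAM 100uM in the added reagent.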
N-terminal Xaa-Pro-Lys N-methyltransferase 1 (Homo sapiens), sequence (Q9BV86 whole entry, looked up): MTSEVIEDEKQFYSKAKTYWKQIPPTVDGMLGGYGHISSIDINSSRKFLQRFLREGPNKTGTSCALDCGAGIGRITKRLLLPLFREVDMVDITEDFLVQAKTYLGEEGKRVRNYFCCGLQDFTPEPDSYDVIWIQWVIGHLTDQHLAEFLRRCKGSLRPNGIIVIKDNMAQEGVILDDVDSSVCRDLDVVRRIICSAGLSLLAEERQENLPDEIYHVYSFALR

Test [13] deals with Zika virus NS2B-NS3 protease (unlinked). The test is described as follows: Optimization of GU AMC qHTS for Zika virus inhibitors: Unlinked NS2B-NS3 protease assay (AID 1347151). Also: potency is read from the fitted curve at half-maximal effect; nearly all actives have a fitted effect of over 80% in size. An outline of the steps: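 Fluorescence gain (340/450 nm) over 15 min at room temperature, ~20% conversion, gave percent inhibition fitted to a 4-parameter Hill equation; enzyme was unlinked NS2B-NS3 (25 nM final), pH 8.0 Tris buffer.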

As to `CC(C)(C#N)c1cc(Cn2cncn2)cc(C(C)(C)C#N)c1`, the Potency result in test [1], in test [2], in [3], in [4], in test [5] and in test [6] was “inactive” throughout. Moreover, the Potency entry in [7], in test [8], in [9] and in test [10] was “inactive” throughout.
Take `CC(C)(C)C(=O)OCOP(=O)(COCCn1cnc2c(N)ncnc21)OCOC(=O)C(C)(C)C`: the Potency entry in test [11], in test [4], in test [5], in [6], in test [9] and in test [10] was “inactive” in each case. In addition, the results for the Potency in test [1], in [2] and in [8] were 3.69 µM (active), 1.17 µM (active) and 16.5 µM (active), respectively.
Regarding `Cn1nnc2c(C(N)=O)ncn2c1=O`, the Potency result in [11], in [1], in test [2], in test [3], in test [4] and in [5] was “inactive” throughout. Further, the Potency entry in test [6], in [7], in [8], in test [9] and in test [10] was “inactive” throughout.
`COc1nc(N)nc2c1ncn2[C@@H]1O[C@H](CO)[C@@H](O)[C@@H]1O`: the Potency result in test [11], in test [3], in [4], in test [5], in [8] and in test [9] was “inactive” in each case. Moreover, the Potency result in test [10] is “inactive”. Also, the results for the Potency in [1] and in test [2] were 18.5 µM (active) and 3.69 µM (active), respectively.
In the case of `CS(=O)(=O)c1ccc([C@@H](O)[C@@H](CO)NC(=O)C(Cl)Cl)cc1`, the Potency result in [11], in test [1], in test [2], in test [3], in [4] and in test [5] was “inactive” in each case. The Potency entry in test [6], in [7], in [8], in [9] and in test [10] was “inactive” throughout.
`CNCC[C@H](Oc1cccc2ccccc12)c1cccs1`: the Potency result in test [11], in test [1], in test [3], in [4], in test [6] and in [7] was “inactive” throughout. Also, the Potency entry in test [10] was “inactive”. In addition, the Potency in test [2] was 7.37 µM (active).
Turning to `S=P(N1CC1)(N1CC1)N1CC1`, the Potency result in test [11], in test [3], in test [4], in test [5], in test [6] and in test [7] was “inactive” in each case. For the same molecule, the Potency entry in test [8] and in [10] was “inactive” in each case. For the same molecule, in test [2], the Potency is 4.14 µM (active).
Regarding `COc1cc2nc(N3CCCN(C)CC3)nc(NC3CCN(Cc4ccccc4)CC3)c2cc1OC`, the Potency in test [11] is 0.928 µM (active); in test [1], 20.8 µM (active); in test [2] it was 11.7 µM (active); in test [5], 0.657 µM (active); in test [7] it was 0.147 µM (active); in test [8], 18.5 µM (active). Besides, the results for the Potency in test [9], in [13] and in [10] were 8.33 µM (active), 21.2 µM (active) and 27.1 µM (active), respectively. Further, the Potency entry in test [3] and in [12] was “inactive” in each case.
